Measurements: the supplement of paper PMC4466236
In all, about 33,000 sequences were measured (“E-score (dimensionless, -0.5 to 0.5)”: median about -0.058, highest 2% from about 0.35 on). This is one part of a sample in which the highest values are shown more often than they occur.

These sequences were tested on MvaT (assay: PBM 8-mer E-score (mean of HK and ME arrays) (E-score (dimensionless, -0.5 to 0.5)); higher = stronger relative binding preference).
Experimental: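 Protein binding microarray: GST-tagged full-length MvaT (P. aeruginosa PAO1) bound to two universal double-stranded 60-mer arrays (ME and HK), each with a constant 25-mer primer and a variable 35-mer region covering all 8-mers. The 8-mer E-score (rank-based, range -0.5 to 0.5, >0.45 = specific binding) is the mean of the two arrays.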

Row | Sequence | PBM 8-mer E-score
1 | AAATAAGG | 0.322
2 | TACAAATA | 0.355
3 | ATATGTAA | 0.309
4 | AGTCCACT | -0.0256
5 | GATAGGAA | -0.0142
6 | CGTTAATC | 0.127
7 | AAATCAGT | 0.111
8 | ACAAATAC | 0.247
9 | AATTCTGG | 0.076
10 | TAGTTACA | 0.247
11 | GGACCCCA | -0.231
12 | TAATTCTA | 0.278
13 | AAAACTTG | 0.1
14 | CAAAGTTA | 0.265
15 | AATGTTAT | 0.372
16 | ACTTTAAC | 0.326
17 | AACCATAT | 0.254
18 | GACGCAGC | -0.356
19 | GCGAGCCA | -0.16
20 | AAGCACAG | -0.107
21 | CTCAATAA | 0.307
22 | CCCGCGTA | -0.177
23 | AGGCCATC | -0.264
24 | CCTTATAA | 0.338
25 | AGTTATCA | 0.242

Row | Sequence | PBM 8-mer E-score
26 | CTAACTGA | 0.0161
27 | CAAATTAG | 0.18
28 | GAACGGGA | -0.0641
29 | TAAATCTA | 0.183
30 | CAATAATC | 0.19
31 | ATCCTATA | 0.189
32 | ACAGATGA | -0.0583
33 | ATAACAAG | 0.283
34 | GAATATTA | 0.4
35 | CAACTTAA | 0.31
36 | GTATGAAA | 0.222
37 | CCGGGAGG | -0.293
38 | ATTAACAG | 0.334
39 | AGCCCTAT | -0.14
40 | AAAATACT | 0.272
41 | CGTAATAA | 0.398
42 | CTCTAATA | 0.364
43 | CATAATCA | 0.227
44 | GAATGGGC | -0.16
45 | AGACCATA | 0.00218
46 | CGTCCAAC | -0.205
47 | ATAAACAT | 0.342
48 | ACTAATTC | 0.227
49 | CTATTTGC | 0.148
50 | GACGACGA | 0.0375

Row | Sequence | PBM 8-mer E-score
51 | ATCTCGAA | -0.0688
52 | TCAAGTGA | -0.00408
53 | GATGTTAA | 0.277
54 | GTCCAATA | 0.0714
55 | GTAATCTA | 0.151
56 | ATTGGAGC | -0.00417
57 | AACCTTAC | -0.0526
58 | AAGAATAA | 0.368
59 | AGTGTTTC | 0.161
60 | TAATAACA | 0.379
61 | CTGTAATA | 0.36
62 | GCTCGAGA | -0.152
63 | CATGATGC | -0.011
64 | ATTGCACG | 0.182
65 | AAATATCG | 0.295
66 | TATAAACA | 0.373
67 | ACTATTTC | 0.201
68 | GAATATGC | 0.119
69 | CCTATATC | 0.0838
70 | ACTAATAT | 0.407
71 | AATATAAT | 0.449
72 | ATTGAAAG | 0.195
73 | TGTTACAA | 0.257
74 | CCCCACTA | -0.172
75 | TCCCACAA | 0.0216

Row | Sequence | PBM 8-mer E-score
76 | ATTATCAC | 0.24
77 | GACTAGTC | -0.0899
78 | CTTAAATA | 0.337
79 | AAGTTACG | 0.231
80 | GATTAATC | 0.317
81 | GAAATAAA | 0.405
82 | AACGCGTG | -0.0417
83 | AAATAAAA | 0.419
84 | ACCCAAAC | 0.192
85 | ATAATTCA | 0.325
86 | GTAAATAA | 0.366
87 | AATACAAG | 0.208
88 | AAAAATAG | 0.0973
89 | TAAAATCA | 0.198
90 | CTAAGTAG | 0.0522
91 | CTAATAAG | 0.213
92 | ACATGTAC | 0.243
93 | ATAACTAT | 0.388
94 | ATGATAAC | 0.178
95 | CCAATTAA | 0.306
96 | CCAATGAA | -0.1
97 | AGATAGAT | 0.152
98 | ATGACACG | -0.12
99 | AATTTTAA | 0.321
100 | AATACATG | 0.224

Row | Sequence | PBM 8-mer E-score
101 | AAATTAAC | 0.27
102 | ATAAGTCA | 0.17
103 | GTATTAGA | 0.267
104 | CTAATATA | 0.434
105 | CCACGGTC | -0.022
106 | GACTATAA | 0.316
107 | TAATGTAA | 0.373
108 | CAGAAGGC | -0.229
109 | CGCCCCTC | -0.202
110 | AGTCGACG | -0.209
111 | CGTTTTGC | 0.0694
112 | AACATATA | 0.419
113 | CTTAAACA | 0.156
114 | CCTAATTC | 0.0847
115 | CCGGATAC | -0.146
116 | ATAATTTA | 0.416
117 | ATAACATG | 0.235
118 | CAAATATG | 0.264
119 | AACATTAT | 0.34
120 | GAAATAAC | 0.3
121 | AACTTAAG | 0.333
122 | CGTATAAA | 0.209
123 | CGATATTA | 0.331
124 | CATATGTA | 0.252
125 | ACATTGCC | 0.0616

Row | Sequence | PBM 8-mer E-score
126 | AGTTATAT | 0.437
127 | AGATTAAG | 0.175
128 | CATTAATG | 0.34
129 | GATATCAC | 0.119
130 | AACTTAAC | 0.323
131 | ATCCATGC | -0.188
132 | ATCTATAA | 0.209
133 | CAGACAAA | 0.0494
134 | GCTCAAAC | 0.0144
135 | CGTAATCA | 0.0215
136 | ATATTAGC | 0.352
137 | ACTCGTGA | -0.0788
138 | ATAGTGTG | 0.179
139 | AGAAGTTC | 0.223
140 | TAAAATTA | 0.288
141 | CGTTGTAC | -0.0465
142 | GGCCCCTA | -0.222
143 | AAATTGCT | 0.214
144 | ATTATCTC | 0.157
145 | CAGCCCTG | -0.254
146 | TGTATACA | 0.351
147 | AGTCATCG | -0.269
148 | AAAGTTAA | 0.353
149 | ATGTTTAA | 0.391
150 | TCGCCAAA | -0.0154

Row | Sequence | PBM 8-mer E-score
151 | GAAATTAA | 0.331
152 | AAGATATA | 0.419
153 | CAACAATA | 0.289
154 | GGACTTTA | -0.06
155 | AACCGAAG | 0.0622
156 | CATACAAA | 0.206
157 | CATACGGC | -0.244
158 | AAGTAATG | 0.276
159 | AGTATTAG | 0.27
160 | AATTAATA | 0.449
161 | GTTAATAA | 0.377
162 | GAATATAC | 0.298
163 | CAACCCGA | -0.0421
164 | ACTTATGA | 0.248
165 | CAACGGCG | -0.221
166 | CGTAATTA | 0.31
167 | AACATGTT | 0.295
168 | GGTCCTCA | -0.193
169 | AAGTCTCT | 0.0309
170 | GTAAATGA | 0.222
171 | CGGTGGCA | -0.169
172 | GAGATATA | 0.303
173 | TATATAAA | 0.47
174 | TATAACAA | 0.355
175 | ACATTTAA | 0.388

Row | Sequence | PBM 8-mer E-score
176 | ATTAAACG | 0.284
177 | ACCAATAT | 0.282
178 | AATTAGGG | 0.137
179 | CGCCGGCA | -0.168
180 | CCATAAGG | -0.19
181 | ACTATTTA | 0.345
182 | AAACTAAA | 0.357
183 | AAAACATA | 0.354
184 | ATTATTTA | 0.44
185 | CGTGTCCA | -0.105
186 | AATATTGT | 0.355
187 | ATGCAGAA | 0.0633
188 | ATATTTTG | 0.319
189 | CCTGGTTC | -0.254
190 | CCGGCTAC | -0.217
191 | GAAAGTTA | 0.346
192 | TAATTTAA | 0.457
193 | AAATAAAT | 0.428
194 | AATATTAG | 0.394
195 | ACATCCCA | -0.00783
196 | AGATTTAA | 0.273
197 | TATGGACA | 0.0866
198 | GTATTTGA | 0.319
199 | CTATTAGA | 0.208
200 | CCATCTGA | -0.117

Row | Sequence | PBM 8-mer E-score
201 | GTATACTA | 0.373
202 | CGAGCTTC | -0.313
203 | ATGACCAC | -0.00499
204 | GCTTTAAA | 0.249
205 | TGATACAA | 0.145
206 | CAAGTTAA | 0.332
207 | TCAATAAA | 0.22
208 | AAGTAGAC | 0.0778
209 | GAGCGTAC | -0.233
210 | AGATAATA | 0.366
211 | CTTCCCCC | -0.176
212 | AGATCGAG | -0.129
213 | ATATATAC | 0.464
214 | CCTGCGCC | -0.28
215 | GGACACGA | -0.163
216 | CATAACAA | 0.0795
217 | AAAACCTT | 0.103
218 | CCTACAGC | -0.247
219 | CATAAACA | 0.221
220 | CCGCAAGA | -0.078
